Data reported in PubChem BioAssay AID1845 (The Scripps Research Institute Molecular Screening Center, 2009).
Screen size: about 290,000 compounds; about 490 (0.17%) were called active. Only a selection was taken, and actives are over-represented in it overall. Values without a mark were called inactive. Rule as the data show it: active = inhibition above about 37%; inactive = the rest.

Experiment: compounds displacing fluorescent DNA intercalator, primary screen, artefact control for HCV NS3 helicase inhibitor project, biochemical, FID fluorescence (AID 1845);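 also: 0% = vehicle and 100% = reference compound; higher means more ethidium bromide displaced from hairpin DNA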
Settings: DNA fluorescent intercalator displacement, at 7.9 µM, stronger effect = higher value

Compound | inhibition
CC(=O)Nc1ccc(Nc2c3ccccc3nc3ccccc23)cc1 | 70.8% (active)
Cc1cc(O)c(C(=O)/C=C/c2c(F)c(F)c(F)c(F)c2F)c(=O)o1 | -15.9%
CC[n+]1cc(C)ccc1/C=C/c1ccc(N(C)C)cc1 | -33.2%
O=C(CNC(=O)OCc1ccccc1)NC1CCCCNC1=O (stereo not drawn) | 0.17%
COc1ccc(C(=O)N2CCCCC2C(=O)Nc2ccc(-n3nc(C)cc3C)cc2)o1 (stereo not drawn) | -43.5%
O=C(Nc1ccccc1)c1ccc2c(c1)OCCCO2 | -4.42%
Cc1ccc2c(c1)N(CC(=O)N1CCC(O)CC1)C(=O)CO2 | -5.64%
CC(C)c1ccc(Nc2nnc(SCC(=O)c3nnc(-c4ccccc4)o3)s2)cc1 | -16.9%
CCc1cc(=O)oc2c(C)c(OCC(=O)N3CC[C@@]4(O)CCCC[C@H]4C3)ccc12 | -29.5%
S=C(Nc1ccc(Cl)cc1Cl)N1CCCC1 | 0.9%
CC(=N\NC(=O)c1cc(Br)ccc1O)/C(=N/O)C(=O)Nc1ccccc1 | -11.2%
N#C/C(=C\c1ccc(-c2cccc([N+](=O)[O-])c2)o1)C(=O)NCCN1CCOCC1 | 6.61%
OCCN1CCN(c2nnc(-c3ccccc3)c3ccccc23)CC1 | -5.67%
O=C(NCCN1CCOCC1)c1ccc2c(c1)ncn2C1CCCC1 | -5.28%
CN(C)CCCn1c(SCc2ccc(Cl)cc2)nnc1-c1ccncc1 | 3.61%
COc1ccc(Br)cc1CN(C)CC(=O)Nc1cc([N+](=O)[O-])ccc1OC | 0.14%
O=C(CCN1C(=O)[C@H]2CC=CC[C@H]2C1=O)NCc1nc(-c2ccccc2)no1 | -33.7%
COc1ccccc1N1CCN(c2ncnc3sc(C)c(-c4ccccc4)c23)CC1 | -38.6%
Cn1c(=N)n(CC(O)c2ccccc2)c2ccccc21 (stereo not drawn) | 2.17%
CC(=O)c1cc(CN2CCC(n3nccc3NC(=O)c3ccccc3Cl)CC2)cs1 | -5.43%
CC1CN(C(=O)CCC(=O)NCCCN2CCC(Cc3ccccc3)CC2)c2cc(Cl)ccc2O1 (stereo not drawn) | 41.2% (active)
O=C1c2ccccc2C(=O)c2c1cccc2N1CCN(Cc2ccccc2)CC1 | 8.12%
CCCNC(=O)c1ccc(N2CCC3(CC2)CC(c2ccc(Cl)cc2)=NO3)c([N+](=O)[O-])c1 | -20%
